From PubChem BioAssay (NCATS)
Where “and” joins values, the source holds several entries; their conditions need not be identical. Equal entries are not always repeated. Inconclusive results are not listed. A call without a number means that no potency is given here. More than one record can exist for a structure, and the calls need not agree. Calls of active or inactive are those of the source. Calls follow the shape of the dose curve; as a rule, active = well fitted cell-killing curve with a large enough effect; inconclusive = small, poorly fitted or top-dose-only effect, or effect the other way; inactive = no such curve, though single readings can be large or run the other way.

Assay: Viability qHTS for spleen associated tyrosine kinase inhibitor (SYKi) naive MV4-11 cells (AID 1963823); also: nearly all actives have a fitted effect of over 40% in size
Settings: MV4-11 AML viability, CellTiter-Glo luminescence, 72 h; series mostly up to 45 µM
Description: Department of Medicine, Hematology/Oncology
University Hospital Frankfurt, Germany.
Trials have shown promising clinical activity of the selective SYK inhibitor entospletinib in patients with high expressing HOXA9/MEIS1 acute leukemias. As the development of resistance mechanisms is a common problem in the use of targeted drugs, we performed a chemical library screen to identify drug sensitivities in SYK inhibitor resistant AML cells. […] Glucocorticoids are potent immunosuppressants which work in part by inhibiting the transcription of cytokine genes.
Described herein is a viability screen to look for activity in the SYK inhibitor naive cell line against four NCATS compound libraries (MIPE 5.0, NPC, NPACT, and Kinase) totaling 11372 compounds. Active hits were reacquired for confirmation and further secondary assay testing.
SEQUENCE No. (e.g., 1, 2, 3, etc.); […] (e.g., Cells, Incubation, Reagent, etc.); VALUE; DESCRIPTION.
1; Media; 2uL; white, solid-bottom Corning assay plate.
2; Compounds; 23nL; Echo acoustic dispenser.
3; Cell; 5uL; 500 cells per well.
4: Incubation; 72hr; 37 C, 5% CO2, 95% humidity.
5; Reagent; 3uL; CellTiter-Glo reagent (Promega).
6; Incubation; 10min; room temperature.
7; Detection; Luminescence; ViewLux plate reader (PerkinElmer).
NOTES (numbers refer to Sequence numbers above
1. Quantitative high-throughput screening (qHTS) of small molecule compounds was conducted on naive SYKi MV4-11 cell line.
2. Twenty-three nanoliter of small molecule compounds were added to each assay plates using the Echo acoustic dispenser (Beckman Coulter).
3. Cells were seeded into the assay plates at a final density of 500 cells in 5uL of media per well using the Multi-drop Combi dispenser.
4. Plates were covered with stainless steel gasketed lids and incubated for 72 hours at standard cell culture conditions.
5. Viability was assessed by adding 3uL of CellTiter-Glo detection reagent (Promega).
6. Plates were covered with gasket lids and incubated for 10 minutes at room temperature.
7. Luminescence was measured on a ViewLux plate reader (PerkinElmer).
Potency is read from the fitted curve at half-maximal effect.

| SMILES | Potency | viability (% of control) |
| --- | --- | --- |
| Cc1cccc(CN2CCN(C(c3ccccc3)c3ccc(Cl)cc3)CC2)c1 (stereo not given) | 20.9 µM (active) |  |
| Cc1cc(C)cc(OCC2CNC(=O)O2)c1 (stereo not given) | inactive |  |
| CC[N+](C)(CC)CCOC(=O)C1c2ccccc2Oc2ccccc21 | inactive |  |
| CC(O)(CC(=O)O)CC(=O)O[C@@H]1[C@@H](O)[C@H](OCCc2ccccc2)O[C@H](CO)[C@H]1O (stereo not given in full) | inactive |  |
| C[C@]1(O)CC[C@@H]2C(C(=O)O)=CO[C@@H](O[C@@H]3O[C@H](COC(=O)/C=C/c4ccc(O)c(O)c4)[C@@H](O)[C@H](O)[C@H]3O)[C@@H]21 | inactive |  |
| S=P(N1CC1)(N1CC1)N1CC1 | inactive and 6.61 µM (active) |  |
| C=CCc1ccc(O[C@@H]2O[C@H](CO)[C@@H](O)[C@H](O)[C@H]2O)c(O[C@@H]2O[C@H](CO)[C@@H](O)[C@H](O)[C@H]2O)c1 | inactive |  |
| CNC(=O)COC(=O)NCCC1CCN(c2cccc(C)n2)CC1 | inactive |  |
| CC[C@@H](O)C[C@@H]1C(C)=C[C@@H]2CCCC[C@@H]2[C@@]1(C)C(=O)O | inactive |  |
| CN1C(C(=O)Nc2ccccn2)=C(O)c2sc(Cl)cc2S1(=O)=O | inactive |  |
| O=C(O)c1ccnc(-c2cc(C(=O)NCCc3ccccc3)ccn2)c1 | inactive |  |
| Cc1nnc(C(C)C)n1C1CC2CCC(C1)N2CCC(NC(=O)C1CCC(F)(F)CC1)c1ccccc1 (stereo not given) | inactive |  |
| OC[C@H]1O[C@@H](OC[C@H]2O[C@@H](OC/C=C/c3ccccc3)[C@H](O)[C@@H](O)[C@@H]2O)[C@@H](O)[C@@H]1O | inactive |  |
| O=c1ccn([C@@H]2O[C@H](CO)[C@@H](O)[C@H]2O)c(=O)[nH]1 | inactive |  |
| Nc1nc(N)c(N=O)c(OCC2CCCCC2)n1 | 6.51 µM (active) and 6.61 µM (active) |  |
| COc1c(O)cc2c(c1O)C(=O)O[C@H](C)[C@H]2O | inactive |  |
| C/C=C/C1=CC2=C(CO1)C(=O)C(C)(O)C(OC(=O)c1c(C)cc(OC)cc1O)C2 (stereo not given) | 6.4 µM (active) |  |
| c1cc(OCCN2CCCCC2)cc(-c2n[nH]c3ccc(-c4ncn[nH]4)cc23)c1 | 0.651 µM (active) |  |
| OC/C=C/c1ccc(O[C@@H]2O[C@H](CO)[C@@H](O)[C@H](O)[C@H]2O)cc1 | inactive |  |
| CC1=CC(=O)CC(C)(CO[C@@H]2O[C@H](CO)[C@@H](O)[C@H](O)[C@H]2O)C1(O)/C=C/C(C)=C/C(=O)O (stereo not given in full) | inactive |  |

| SMILES | Potency | viability (% of control) |
| --- | --- | --- |
| COc1cc(N2CCC(N3CCN(C)CC3)CC2)ccc1Nc1ncnc(Nc2ccccc2S(=O)(=O)C(C)C)n1 | 1.16 µM (active) and 1.32 µM (active) |  |
| CC1=C(C/C=C(\C)CCC[C@H](C)CCC[C@H](C)CCCC(C)C)C(=O)c2ccccc2C1=O | inactive |  |
| CCN(CC)CCNC(=O)c1c(C)[nH]c(/C=C2/C(=O)Nc3ccc(-c4csc(-c5ccccc5)n4)cc32)c1C | 0.468 µM (active) |  |
| O=c1c2ccccc2nc2n1CCC2O (stereo not given) | inactive |  |
| CC1(C)CC2C(O)c3cocc3CC(C)(O)C2C1 (stereo not given) | inactive |  |
| C=C1C(=O)OC2C1CCC1(C)C(O)CC=C(C)C21 (stereo not given) | 10.3 µM (active) |  |
| O=C(NCc1ccc(OC(F)(F)F)cc1)C1c2ccccc2C(=O)N1C1CCOCC1 (stereo not given) | inactive |  |
| CSCC[C@H](NC(=O)[C@H](Cc1c[nH]c2ccccc12)NC(=O)CCNC(=O)OC(C)(C)C)C(=O)N[C@@H](CC(=O)O)C(=O)N[C@@H](Cc1ccccc1)C(N)=O | inactive |  |
| COC(=O)c1ccc([C@H]2c3[nH]c4ccccc4c3C[C@H](C(=O)OC)N2C(=O)CCl)cc1 | 0.235 µM (active) |  |
| C=C1C(=O)O[C@H]2/C=C(/C)[C@@H](OC(C)=O)C/C=C(\C)C[C@@H](OC(=O)/C(=C/C)COC(=O)/C(=C/C)CO)[C@@H]12 | 1.78 µM (active) |  |
| COc1cc(S(N)(=O)=O)cc(C(=O)O)c1OC | inactive |  |
| C[C@@H]1CC[C@]2(C(=O)O[C@@H]3O[C@H](CO)[C@@H](O)[C@H](O)[C@H]3O)CC[C@]3(C)C(=CCC4[C@@]5(C)C[C@@H](O)[C@H](O)[C@@](C)(C(=O)O[C@H]6[C@H](O)C[C@@]7(C)C(CC[C@]8(C)C7CC=C7[C@H]9[C@](C(=O)O[C@@H]%10O[C@H](CO)[C@@H](O)[C@H](O)[C@H]%10O)(CC[C@@H](C)[C@@]9(C)O)CC[C@]78C)[C@@]6(CO)C(=O)O)C5CC[C@]43C)[C@@H]2[C@]1(C)O (stereo not given in full) |  | 65.2% [at 9.25 µM] (inactive) |
| C=C(C)[C@@H]1CC[C@]2(C(=O)O)CC[C@]3(C)C(CCC4[C@]5(C)C(CC[C@]43C)C(C)(C)[C@@H](O)[C@@H]5C(=O)O)C12 (stereo not given in full) | inactive |  |
| C=C1C(=O)O[C@@H]2C[C@@]3(C)CCC[C@H](C)C3=C[C@H]12 | 13 µM (active) |  |
| C=C1C[C@]23C[C@H]1CC[C@H]2[C@@]12CC[C@H](O)[C@@](C)(C(=O)O1)[C@H]2[C@@H]3C(=O)O | inactive |  |
| COc1cc(O)cc(C)c1C(=O)OC1C(CO)OC(OC2C(O)C(O)C(O)C(O)C2O)C(O)C1O (stereo not given) | inactive |  |
| Clc1ccc2c(c1)C(N1CCNCC1)=Nc1ccccc1O2 | inactive |  |
| Cc1c(CN2CCC(Nc3ncnc4sc(CC(F)(F)F)cc34)CC2)ccc2c1cc(C#N)n2Cc1cn[nH]c1 | 0.525 µM (active) |  |
| CC(=O)NCc1c(I)c(NC(C)=O)c(I)c(C(=O)O)c1I | inactive |  |
| CN(C)CC[C@@H](c1ccc(Cl)cc1)c1ccccn1 | inactive |  |
